Where “and” joins values, the source holds several entries; their conditions need not be identical. Equal entries are not always repeated. For some of these results: Entries with a potency or affinity are not part of this list.
What was measured:
[1] = target: Protein translocase subunit SecA (Escherichia coli (strain K12)) (UniProt P10408); assay: Assay to Identify E. coli SecA ATPase Inhibitors; format: functional; set-up: scale not given: direction of the effect not stated beside the values; settings: 30 µM
[2] = target: T1, Ubiquitin-activating enzyme e1, putative (Leishmania donovani (strain BPK282A1)) (UniProt E9BSI1); assay: Leishmania donovani Ubiquitin Activating Enzyme (LdE1); format: functional; set-up: scale not given: direction of the effect not stated beside the values; settings: 30 µM
T1 sequence (whole entry): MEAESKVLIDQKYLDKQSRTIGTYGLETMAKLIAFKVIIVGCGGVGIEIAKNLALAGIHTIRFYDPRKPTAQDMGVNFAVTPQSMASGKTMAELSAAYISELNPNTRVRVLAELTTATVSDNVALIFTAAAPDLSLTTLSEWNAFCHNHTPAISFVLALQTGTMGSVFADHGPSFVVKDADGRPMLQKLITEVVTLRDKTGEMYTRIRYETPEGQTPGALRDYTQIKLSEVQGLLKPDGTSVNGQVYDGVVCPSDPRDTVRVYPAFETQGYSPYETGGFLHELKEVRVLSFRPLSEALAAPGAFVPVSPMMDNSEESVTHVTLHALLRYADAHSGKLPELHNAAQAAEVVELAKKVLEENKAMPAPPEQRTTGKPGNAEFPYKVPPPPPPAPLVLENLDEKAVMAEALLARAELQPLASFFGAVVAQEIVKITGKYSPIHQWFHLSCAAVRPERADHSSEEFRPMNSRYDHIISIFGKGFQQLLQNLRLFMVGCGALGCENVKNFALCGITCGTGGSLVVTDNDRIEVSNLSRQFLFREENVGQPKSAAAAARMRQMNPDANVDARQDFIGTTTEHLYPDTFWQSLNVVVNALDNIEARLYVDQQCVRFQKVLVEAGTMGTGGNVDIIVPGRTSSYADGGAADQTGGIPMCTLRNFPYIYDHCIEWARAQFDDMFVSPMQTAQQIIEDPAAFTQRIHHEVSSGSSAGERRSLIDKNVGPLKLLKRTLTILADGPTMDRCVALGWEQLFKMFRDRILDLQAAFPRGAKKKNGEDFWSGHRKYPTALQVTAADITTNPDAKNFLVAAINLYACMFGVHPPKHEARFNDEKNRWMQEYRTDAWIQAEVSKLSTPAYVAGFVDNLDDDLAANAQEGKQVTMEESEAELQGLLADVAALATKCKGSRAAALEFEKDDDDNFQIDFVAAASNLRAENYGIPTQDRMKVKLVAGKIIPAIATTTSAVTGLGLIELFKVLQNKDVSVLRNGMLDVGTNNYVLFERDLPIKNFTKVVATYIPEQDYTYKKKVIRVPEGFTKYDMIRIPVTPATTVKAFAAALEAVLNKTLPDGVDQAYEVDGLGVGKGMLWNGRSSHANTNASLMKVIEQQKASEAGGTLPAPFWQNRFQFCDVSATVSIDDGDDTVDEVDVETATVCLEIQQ

[3] = target: T2, Aspartate--tRNA(Asp/Asn) ligase (Mycobacterium tuberculosis (strain ATCC 25618 / H37Rv)) (UniProt P9WFW3); assay: Assay for Asp RNA synthetase-1 from Mycobacterium tuberculosis; format: functional; set-up: scale not given: direction of the effect not stated beside the values; settings: 30 µM; also: in the data most compounds retested in dose-response had high values
T2 sequence (whole entry): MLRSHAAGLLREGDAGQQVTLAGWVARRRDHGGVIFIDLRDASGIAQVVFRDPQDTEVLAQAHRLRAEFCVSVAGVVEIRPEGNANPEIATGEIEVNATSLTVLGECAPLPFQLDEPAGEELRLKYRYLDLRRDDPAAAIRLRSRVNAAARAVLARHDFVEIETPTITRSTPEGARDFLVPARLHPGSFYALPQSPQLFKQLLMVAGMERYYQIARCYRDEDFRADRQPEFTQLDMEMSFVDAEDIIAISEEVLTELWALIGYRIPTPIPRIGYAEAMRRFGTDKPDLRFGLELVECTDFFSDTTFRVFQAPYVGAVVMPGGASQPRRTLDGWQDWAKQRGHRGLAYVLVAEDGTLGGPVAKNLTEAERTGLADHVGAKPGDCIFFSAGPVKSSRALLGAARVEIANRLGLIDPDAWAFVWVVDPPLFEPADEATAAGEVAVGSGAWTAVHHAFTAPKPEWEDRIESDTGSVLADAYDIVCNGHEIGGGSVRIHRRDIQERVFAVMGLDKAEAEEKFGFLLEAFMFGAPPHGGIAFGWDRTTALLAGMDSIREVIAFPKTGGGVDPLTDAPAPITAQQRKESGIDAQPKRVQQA

[4] = target: AMP-activated protein kinase, AMPK (Homo sapiens) (UniProt P54646+O43741+P54619+Q9UGJ0+Q9Y478+Q13131+Q9UGI9); assay: AMP-dependent Kinase enzyme assay. An in vitro enzyme assay that detects ADP turnover that is directly proportional to AMPK activity. This uses naive AMPK that is activated during the assay with MK-8722; format: functional; set-up: scale not given: direction of the effect not stated beside the values; settings: 30 µM
[5] = target: Sialic acid-binding Ig-like lectin 9 (Homo sapiens) (UniProt Q9Y336); assay: Hs-Siglec9 ALPHAscreen SOP 20170721; set-up: scale not given: direction of the effect not stated beside the values; settings: 10 µM
Trypanosoma cruzi = assay: Trypanosoma cruzi phosphomannomutase and mannose-1-phosphate guanylyltransferase assay; format: functional; set-up: scale not given: direction of the effect not stated beside the values; settings: 10 µM
[6] = target: T3, Arginase-2, mitochondrial (Homo sapiens) (UniProt P78540); assay: in vitro enzyme assay to detect the production of urea directly proportional to the activity of Arginase II; format: functional; set-up: scale not given: in the data most compounds retested in dose-response had high values; settings: 33.3 µM
T3 sequence (whole entry): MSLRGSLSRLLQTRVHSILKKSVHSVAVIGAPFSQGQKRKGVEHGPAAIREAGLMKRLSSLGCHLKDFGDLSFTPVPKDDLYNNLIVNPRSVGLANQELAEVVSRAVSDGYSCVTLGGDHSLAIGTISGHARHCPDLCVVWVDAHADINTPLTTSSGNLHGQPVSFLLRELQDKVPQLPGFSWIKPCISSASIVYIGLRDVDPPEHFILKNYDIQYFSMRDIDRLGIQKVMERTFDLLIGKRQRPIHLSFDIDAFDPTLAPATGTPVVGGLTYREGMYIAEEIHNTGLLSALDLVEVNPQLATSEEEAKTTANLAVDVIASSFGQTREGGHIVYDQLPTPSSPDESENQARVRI

[7] = target: T4, Proteasome subunit beta (Trypanosoma cruzi) (UniProt O96673); assay: Trypanosoma cruzi proteasome chymotrypsin-like activity (TcProtChymo) assay.; format: functional; set-up: scale not given: in the data most compounds retested in dose-response had high values; settings: 9.37 µM
T4 sequence (whole entry): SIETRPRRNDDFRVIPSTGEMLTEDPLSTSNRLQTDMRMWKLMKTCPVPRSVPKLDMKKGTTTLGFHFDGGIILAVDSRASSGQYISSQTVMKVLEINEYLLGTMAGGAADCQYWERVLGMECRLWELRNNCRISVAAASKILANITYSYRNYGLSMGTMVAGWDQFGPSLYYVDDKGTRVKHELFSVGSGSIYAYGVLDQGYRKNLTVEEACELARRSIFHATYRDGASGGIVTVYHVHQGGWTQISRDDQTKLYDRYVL

Homo sapiens = organism: Homo sapiens; assay: To identify inhibition of the IFN signalling (Jak-Stat) pathway via expression of an eGFP reporter gene under the control of an IFN-stimulated response element (ISRE) containing MxA promoter.; format: functional; set-up: scale not given: direction of the effect not stated beside the values; settings: 30 µM
[8] = target: Shiga toxin 2 (Escherichia coli O157:H7) (UniProt P09385+P09386); assay: E. coli 0.157:H7 Shiga Toxin SOP - stx2 screening assay; format: functional; set-up: scale not given: direction of the effect not stated beside the values; settings: 30 µM
[9] = target: T5, Tyrosyl-tRNA synthetase, putative (Trypanosoma cruzi (strain CL Brener)) (UniProt Q4DSP6); assay: Trypanosoma cruzi tyrosyl tRNA synthetase (TcYRS) _High Tyrosine SOP; format: functional; set-up: scale not given: in the data most compounds retested in dose-response had high values; settings: 30 µM
T5 sequence (whole entry): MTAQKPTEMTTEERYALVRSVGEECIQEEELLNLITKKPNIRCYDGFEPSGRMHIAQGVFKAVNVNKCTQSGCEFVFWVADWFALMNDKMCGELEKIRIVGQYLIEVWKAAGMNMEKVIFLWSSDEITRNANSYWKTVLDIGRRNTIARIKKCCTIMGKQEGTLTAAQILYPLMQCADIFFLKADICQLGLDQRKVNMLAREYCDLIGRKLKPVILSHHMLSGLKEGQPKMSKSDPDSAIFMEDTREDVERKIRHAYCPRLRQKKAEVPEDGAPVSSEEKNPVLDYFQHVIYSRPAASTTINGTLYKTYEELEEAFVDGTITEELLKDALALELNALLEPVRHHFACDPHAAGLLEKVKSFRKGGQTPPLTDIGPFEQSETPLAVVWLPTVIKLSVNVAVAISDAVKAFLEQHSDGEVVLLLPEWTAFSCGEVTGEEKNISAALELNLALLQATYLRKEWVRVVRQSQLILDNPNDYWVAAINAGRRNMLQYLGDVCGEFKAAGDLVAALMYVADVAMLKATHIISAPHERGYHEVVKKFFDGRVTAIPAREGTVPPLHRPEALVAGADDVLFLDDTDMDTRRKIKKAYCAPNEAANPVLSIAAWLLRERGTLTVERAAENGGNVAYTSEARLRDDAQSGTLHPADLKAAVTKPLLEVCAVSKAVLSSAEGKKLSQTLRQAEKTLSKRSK

[10] = target: T5, Tyrosyl-tRNA synthetase, putative (Trypanosoma cruzi (strain CL Brener)); assay: Trypanosoma cruzi tyrosyl tRNA synthetase (TcYRS) SOP; format: functional; set-up: scale not given: direction of the effect not stated beside the values; settings: 30 µM
[11] = target: Chromo domain-containing protein 1 (Saccharomyces cerevisiae (strain ATCC 204508 / S288c) (Baker's yeast)) (UniProt P32657); assay: ScCHD-1 Enzyme Inhibition Assay; format: functional; set-up: scale not given: in the data most compounds retested in dose-response had high values; settings: 30 µM
[12] = target: T6, Methionyl-tRNA synthetase, putative (Leishmania donovani (strain BPK282A1)) (UniProt E9BF75); assay: Leishmania donovani Methionine tRNA synthetase (LdMetRS):v7. Dose response assay; format: functional; set-up: conc 80 nM, time 150 minutes
T6 sequence (whole entry): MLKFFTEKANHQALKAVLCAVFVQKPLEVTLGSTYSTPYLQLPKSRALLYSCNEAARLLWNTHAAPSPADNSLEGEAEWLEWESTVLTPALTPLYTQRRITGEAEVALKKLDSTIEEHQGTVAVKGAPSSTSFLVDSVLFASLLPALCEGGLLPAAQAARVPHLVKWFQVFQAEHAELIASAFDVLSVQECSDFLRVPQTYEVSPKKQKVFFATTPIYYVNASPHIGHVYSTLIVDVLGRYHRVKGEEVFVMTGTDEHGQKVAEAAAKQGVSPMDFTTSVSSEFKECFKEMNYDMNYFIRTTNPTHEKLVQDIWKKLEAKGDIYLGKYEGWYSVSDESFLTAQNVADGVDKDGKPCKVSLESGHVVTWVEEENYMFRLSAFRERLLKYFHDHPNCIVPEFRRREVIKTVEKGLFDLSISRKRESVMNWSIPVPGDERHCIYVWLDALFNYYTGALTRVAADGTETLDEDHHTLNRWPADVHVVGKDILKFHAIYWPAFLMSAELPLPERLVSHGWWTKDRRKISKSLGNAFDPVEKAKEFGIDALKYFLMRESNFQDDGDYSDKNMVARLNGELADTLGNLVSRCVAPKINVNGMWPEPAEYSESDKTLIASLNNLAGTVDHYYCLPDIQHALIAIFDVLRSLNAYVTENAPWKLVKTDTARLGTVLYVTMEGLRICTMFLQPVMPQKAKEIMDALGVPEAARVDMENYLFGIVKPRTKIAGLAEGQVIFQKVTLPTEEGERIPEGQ

N/A = assay: Trypanosoma cruzi proteasome luciferase counter-screen; format: functional; set-up: scale not given: direction of the effect not stated beside the values; settings: 9.37 µM

Protein translocase subunit SecA (Escherichia coli (strain K12)), sequence (P10408 whole entry): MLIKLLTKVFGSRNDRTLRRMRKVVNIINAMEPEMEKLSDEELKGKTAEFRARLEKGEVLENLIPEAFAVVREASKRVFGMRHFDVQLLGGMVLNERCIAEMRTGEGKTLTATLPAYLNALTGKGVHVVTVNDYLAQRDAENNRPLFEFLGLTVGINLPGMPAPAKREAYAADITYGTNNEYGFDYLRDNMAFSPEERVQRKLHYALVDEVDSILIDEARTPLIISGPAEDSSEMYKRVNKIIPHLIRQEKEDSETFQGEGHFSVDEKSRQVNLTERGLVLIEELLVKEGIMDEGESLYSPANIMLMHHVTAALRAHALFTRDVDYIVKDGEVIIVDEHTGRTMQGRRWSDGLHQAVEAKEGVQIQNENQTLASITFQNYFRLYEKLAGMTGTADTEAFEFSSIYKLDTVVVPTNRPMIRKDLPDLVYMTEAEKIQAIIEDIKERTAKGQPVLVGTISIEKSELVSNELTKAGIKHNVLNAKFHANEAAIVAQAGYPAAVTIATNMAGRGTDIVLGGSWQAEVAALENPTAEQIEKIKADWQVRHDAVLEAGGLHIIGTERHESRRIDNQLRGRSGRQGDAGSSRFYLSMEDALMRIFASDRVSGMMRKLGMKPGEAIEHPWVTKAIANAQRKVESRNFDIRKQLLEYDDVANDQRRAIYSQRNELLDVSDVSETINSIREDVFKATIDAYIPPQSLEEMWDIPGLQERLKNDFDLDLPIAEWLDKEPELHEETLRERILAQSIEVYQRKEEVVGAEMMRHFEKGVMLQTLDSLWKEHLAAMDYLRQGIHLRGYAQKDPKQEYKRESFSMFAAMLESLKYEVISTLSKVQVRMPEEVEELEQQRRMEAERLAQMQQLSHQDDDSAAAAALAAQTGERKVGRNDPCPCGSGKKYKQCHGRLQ
Chromo domain-containing protein 1 (Saccharomyces cerevisiae (strain ATCC 204508 / S288c) (Baker's yeast)), sequence (P32657 whole entry, the tested form may be a part): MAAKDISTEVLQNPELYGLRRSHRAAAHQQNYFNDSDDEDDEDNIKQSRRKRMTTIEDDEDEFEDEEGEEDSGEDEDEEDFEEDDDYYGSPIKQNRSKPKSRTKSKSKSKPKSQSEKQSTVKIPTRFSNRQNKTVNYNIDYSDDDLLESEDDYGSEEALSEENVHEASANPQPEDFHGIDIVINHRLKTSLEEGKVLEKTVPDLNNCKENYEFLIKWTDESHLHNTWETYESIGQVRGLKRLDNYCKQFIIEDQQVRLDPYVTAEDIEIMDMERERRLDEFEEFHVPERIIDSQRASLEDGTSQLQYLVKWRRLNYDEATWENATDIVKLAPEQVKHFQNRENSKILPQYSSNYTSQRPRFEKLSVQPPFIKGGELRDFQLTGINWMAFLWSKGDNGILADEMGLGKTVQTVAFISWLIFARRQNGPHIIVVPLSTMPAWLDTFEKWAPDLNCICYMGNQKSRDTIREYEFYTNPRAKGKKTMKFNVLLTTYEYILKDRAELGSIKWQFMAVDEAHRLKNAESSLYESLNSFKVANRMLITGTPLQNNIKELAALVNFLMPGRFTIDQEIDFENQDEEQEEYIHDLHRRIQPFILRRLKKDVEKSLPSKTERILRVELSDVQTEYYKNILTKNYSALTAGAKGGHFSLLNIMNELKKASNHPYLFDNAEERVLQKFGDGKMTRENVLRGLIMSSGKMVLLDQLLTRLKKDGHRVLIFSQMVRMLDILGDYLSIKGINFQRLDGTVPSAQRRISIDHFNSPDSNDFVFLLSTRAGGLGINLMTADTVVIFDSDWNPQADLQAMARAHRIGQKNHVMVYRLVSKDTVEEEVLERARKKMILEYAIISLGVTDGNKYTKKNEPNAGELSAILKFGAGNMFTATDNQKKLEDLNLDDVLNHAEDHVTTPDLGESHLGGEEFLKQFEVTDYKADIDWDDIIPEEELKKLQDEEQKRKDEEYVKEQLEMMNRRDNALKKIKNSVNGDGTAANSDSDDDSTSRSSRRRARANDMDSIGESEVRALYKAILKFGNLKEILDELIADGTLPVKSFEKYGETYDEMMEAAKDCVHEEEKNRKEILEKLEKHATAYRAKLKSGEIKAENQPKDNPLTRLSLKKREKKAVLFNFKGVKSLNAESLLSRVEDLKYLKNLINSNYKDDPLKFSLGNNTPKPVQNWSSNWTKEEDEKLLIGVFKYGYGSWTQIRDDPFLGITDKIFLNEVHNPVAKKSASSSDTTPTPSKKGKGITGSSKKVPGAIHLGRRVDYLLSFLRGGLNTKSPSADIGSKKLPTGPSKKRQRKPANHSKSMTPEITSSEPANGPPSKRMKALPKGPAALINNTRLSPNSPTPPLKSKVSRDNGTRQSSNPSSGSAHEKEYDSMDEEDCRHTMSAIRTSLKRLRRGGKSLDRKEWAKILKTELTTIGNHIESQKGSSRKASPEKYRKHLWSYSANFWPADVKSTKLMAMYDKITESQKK
Sialic acid-binding Ig-like lectin 9 (Homo sapiens), sequence (Q9Y336 whole entry): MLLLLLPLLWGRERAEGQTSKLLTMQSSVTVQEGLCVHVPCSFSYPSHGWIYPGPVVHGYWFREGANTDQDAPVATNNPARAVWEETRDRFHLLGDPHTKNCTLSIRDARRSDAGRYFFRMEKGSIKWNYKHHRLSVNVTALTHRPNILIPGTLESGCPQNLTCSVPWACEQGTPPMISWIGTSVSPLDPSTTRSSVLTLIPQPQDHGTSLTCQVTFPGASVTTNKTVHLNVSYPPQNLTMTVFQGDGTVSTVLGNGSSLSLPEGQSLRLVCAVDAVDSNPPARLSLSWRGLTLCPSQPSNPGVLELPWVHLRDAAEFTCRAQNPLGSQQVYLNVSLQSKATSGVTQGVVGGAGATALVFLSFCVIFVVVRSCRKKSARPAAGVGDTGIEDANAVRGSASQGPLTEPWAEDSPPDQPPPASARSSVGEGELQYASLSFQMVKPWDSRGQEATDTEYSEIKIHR

SMILES	Percent Effect [1]	Percent Effect [2]	Percent Effect [3]	Percent Effect [4]	Percent Effect [5]	Percent Effect (Trypanosoma cruzi)	Percent Effect [6]	Percent Effect [7]	Percent Effect (Homo sapiens)	Percent Effect [8]	Percent Effect [9]	Percent Effect [10]	Percent Effect [11]	PXC50 ([12]; MAX_EFFECT 9.719626168)	PXC50 ([12]; MAX_EFFECT 11.33786848)	Percent Effect (N/A)	PXC50 ([12]; MAX_EFFECT 7.981220657)	PXC50 ([12]; MAX_EFFECT 9.814814815)
O=C(Cc1cccs1)N1C[C@@H]2OCCN(CC3CCCC3)[C@@H]2C1	-3.05%	11%	-2.94%	-0.507%	19.2%	1.59%	-6.79%	4.37%	-10.9%	13.2%	4.17%	6.17%	-1.65%					
c1cncc(COC[C@H]2CC[C@H]3[C@H](CCN3Cc3cccs3)O2)c1	-1.85%	13.3%	6.9%	3.86%	2.88%	-0.197%	3.5%	22.8%	3.65%	-13.6%	7.45%	14.1%	-5.4%					
Cc1ccc(N2CCC3(CN(CCO)CCC3(F)F)C2)nn1 (stereo not drawn)														< 4	< 4			
CC(Cn1cccn1)NCc1csc(-c2cccs2)n1 (stereo not drawn)	-0.415%	5.41%	-4.5%	-7.34%	-3.93%	-4.81%	-0.802%	79.3% and 83.2% and 84%	17.6%	21.1%	7.39%	13.6%	-4.55%			52.8% and 51.5%		
O=C(O)CN1CCC(F)(F)C2(CCN(c3ccccn3)C2)C1 (stereo not drawn)																	< 4	< 4
CO[C@@H]1CN(Cc2scnc2C)[C@@H]2CCCO[C@@H]21	-5.71%	2.7%	-1.4%	-6.24%	4.17%	2.25%	3.72%	82% and 78.2% and 80%	-7.25%	8.62%	6.45%	8.64%	-1.19%			19.6% and 16.4%		
